# Screens as filed in PubChem BioAssay.
# PHOSPHO1 block: PubChem AID 1565; 1.1% of 290,000 active; recombinant PHOSPHO1, absorbance phosphatase assay; inhibition, % at 13.3 µM; in the data active = inhibition above about 60%
# Target sequence (Q8TCT1 whole entry, looked up): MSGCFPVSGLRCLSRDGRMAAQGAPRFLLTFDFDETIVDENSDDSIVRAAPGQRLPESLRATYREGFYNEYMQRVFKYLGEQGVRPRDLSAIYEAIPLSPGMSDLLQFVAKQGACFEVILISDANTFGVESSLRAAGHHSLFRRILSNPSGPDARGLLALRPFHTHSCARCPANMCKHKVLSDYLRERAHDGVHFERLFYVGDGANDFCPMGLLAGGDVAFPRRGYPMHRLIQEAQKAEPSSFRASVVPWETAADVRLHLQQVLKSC
# Efflux pump inh: inhibitors of Candida efflux pumps in yeast, primary screen, S. cerevisiae, Nile Red, multiplex; AID 485275, 2010; inhibition, % at 10 µM; S. cerevisiae Candida pump triplex; 0.44% of 330,000 active;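 active = plate passing quality check with inhibition over a set limit, or well fluorescence over plate mean plus 4 SD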;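 also: Nile Red retained in pooled yeast measured as flow cytometry median fluorescence; 0% = buffer negative control and 100% = Enniatin B positive control; higher means more Nile Red kept so more efflux inhibition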
# Calb FLC: C. albicans growth inhibition with fluconazole, primary screen, CaCi-2 strain, Alamar Blue fluorescence; 0.57% of 300,000 active; growth inhibition, % (no concentration beside the values); C. albicans CaCi-2 (fluconazole-resistant clinical isolate) + fluconazole, 48 h; AID 1979, 2009;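 active = growth inhibition above about 58% in most replicates, limit read from the data, passing the limit was not always enough; inconclusive = exactly half the replicates above a set limit; inactive = most replicates below a set limit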;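 also: all wells also contain fluconazole at 8 µg/ml as a sub-toxic cotreatment; 0% = median of DMSO wells and 100% = median of geldanamycin control wells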
# Cl transport mod: KCC2 cotransporter modulators, thallium flux, primary screen, cell-based, HEK293 KCC2, FluoZin-2 fluorescence, MLSMR; KCC2 cells, thallium flux FluoZin-2 fluorescence; 2.2% of 190,000 active; Solute carrier family 12 member 5 (Homo sapiens), Q9H2X9; AID 1456, 2008; B-score of Tl+ flux slope (higher = more flux/activation; lower = inhibition) at 10 µM;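 active = thallium flux slope and its plate-corrected score both differing from the plate sample mean at a set confidence after two filtering rounds, in either direction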;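 also: slope of fluorescence scaled to starting intensity during 10 to 20 s after thallium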
# Cardio protect: cardioprotection against H2O2-induced cell death, primary screen, uHTS, H9c2 cells, ATPLite luminescence; H9c2 cardiomyocytes, H2O2 injury protection, 2 h; protection from H2O2 cell death, % at 20 µM; 0.63% of 360,000 active; AID 588492, 2011;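 active = compounds giving at least 50% protection of heart cells from peroxide-induced death in the single-dose screen, raw or plate-pattern-corrected value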;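 also: 0% = DMSO wells with peroxide and 100% = DMSO wells without peroxide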
# Numbers without * were called inactive; i = inactive; ? = inconclusive; . = not tested or not shown. This is a sample that favours compounds with a hit; in the whole collection about 3.3% have one here.
SMILES,PHOSPHO1 block,Efflux pump inh,Calb FLC,Cl transport mod,Cardio protect
CCCOc1ccc(C(=O)NNC(=S)NC(=O)c2cccs2)cc1,2,0,93*,.,37
C=CCn1c(=S)[nH]c2ccc(Br)cc2c1=O,1,0,.,52*,2
CSc1cccc(CN2CCC(n3nccc3NC(=O)C3CC3)CC2)c1,64*,0,-5,.,0
O=C(NN=Cc1cccc([N+](=O)[O-])c1)c1cc(-c2cccnc2)nc2ccccc12,.,0,.,.,51*
O=C(Nc1ccc(-c2noc(-c3cccs3)n2)cc1)c1cccnc1,-6,0,57,-1.2,64*
O=C(CCS(=O)(=O)c1ccccc1)Nc1nc2cc3c(cc2s1)OCCO3,16,0,82*,.,-8
CCOC(=O)CSc1nc2ccc(N)cc2s1,83*,0,-15,0.15,4
CC1CCN(S(=O)(=O)c2cccc(-c3cn4cc(Cl)ccc4n3)c2)CC1,9,0,23,-1.3,-1
C=C1c2cc(C)ccc2NC(=O)N1c1ccc(C)cc1,73*,0,-5,.,5
CC(=O)c1c(C)n(CC(=O)NCc2ccco2)c2ccccc12,69*,0,-7,-0.28,0
COc1ccc(OC)c(Nc2cc3ccccc3c(=O)[nH]2)c1,.,0,17,.,54*
Cc1cccc(N2CCN(C(=O)Cn3cnc4c3c(=O)n(C)c(=O)n4C)CC2)c1C,-29,0,-1,0.68,17
COC(=O)CN1C(=O)S/C(=C/c2ccc(N3CCCCC3)o2)C1=O,-149,0,8,i,-8
O=C(CSc1nnnn1-c1ccc(F)cc1)c1ccc(O)c(O)c1,-12,0,8,-0.13,54*
CCC1(C)Cc2c(sc3c2c(=O)n(-c2ccccc2)c(=O)n3C)CO1 (configuration not stated),77*,0,.,-0.95,9
COc1ccccc1OCCNC(=O)CN1C(=O)NC2(CCCCC2)C1=O,.,0,.,.,0
COc1ccc2[nH]cc(C(=O)CNc3nc(C)cs3)c2c1,89*,0,1,-0.28,-6
CC1(C)CC(=O)C=C(Nc2ccc([N+](=O)[O-])cc2)C1,34,0,78*,.,2
O=C(O)c1ccccc1NC(=O)c1cc(-c2ccccc2)nc2ccccc12,28,0,-5,.,-5
O=C(Cc1n[nH]c(=O)c2ccccc12)NCc1ccccn1,-12,0,6,-0.11,54*
CC=C1OC(n2cnc3c(N)ncnc32)C(O)C1O (configuration not stated),.,.,.,.,0
CCCc1ccc(C(=O)NNC(=O)c2ccc(Cl)cc2)cc1,18,0,3,-2.9,-6
O=C(/C=C/c1ccc(Br)cc1)c1ccco1,-7,0,2,-0.29,-5
CCOC(=O)c1c(S(=O)(=O)Nc2ccccn2)c(C)n(C)c1C,65*,0,1,.,4
O=C(NNC(=O)c1sccc1-n1cccc1)c1cccc(Cl)c1,-22,0,-8,12*,1
SMILES,PHOSPHO1 block,Efflux pump inh,Calb FLC,Cl transport mod,Cardio protect
Cc1ccccc1C(=O)NCCCNC(=O)c1ccco1,24,0,-5,.,2
COc1ccc(-c2cn3cccnc3n2)cc1NC(=O)c1ccc(Br)o1,-10,0,39,-0.095,58*
COc1ccc(-c2ccc(CN3C(CC(C)C)C(=O)N(Cc4cn(CCC5OCCCO5)nn4)CCS3(=O)=O)cc2)cc1OC (configuration not stated),.,.,.,.,44
CCOc1cccc(C2C(C(=O)c3ccc(C)o3)=C(O)C(=O)N2c2nccs2)c1 (configuration not stated),71*,0,-3,-2.2,-1
O=c1cc(CSc2nnc(-c3cccs3)n2Cc2ccccc2)nc2sc3ccccc3n12,69*,0,35,-2.7,-16
O=c1[nH]c(=S)[nH]c2c1C(c1ccc(F)cc1)OC(CCOCc1ccccc1)C2 (configuration not stated),.,.,.,.,1
CCOc1ccc(NC(=O)C2CCCCN2S(=O)(=O)c2ccccc2)cc1 (configuration not stated),89*,0,-7,0.76,4
O=C(c1ccc(Cn2c(=O)[nH]c3ccccc3c2=O)cc1)N1CCN(c2ccc(F)cc2)CC1,-4,0,63*,.,0
Cc1ccc(NC(=S)NNC(=S)NCc2ccccc2)cc1,75*,0,-13,-0.66,-13
CC1CN(S(=O)(=O)c2ccc(C(=O)Nc3nnc(-c4ccco4)o3)cc2)CC(C)O1 (configuration not stated),12,0,-36,0.6,11
CC(C)(C)c1ccc(C(=O)CCCSC2=C(C#N)C(c3ccco3)C3=C(CCCC3=O)N2)cc1 (configuration not stated),71*,0,.,.,0
Oc1ccc(CNc2ccc(F)cc2)c2cccnc12,95*,0,34,-0.65,-8
COc1ccc(-c2c3c([nH]c(=S)c2C#N)CCC3)cc1,55,.,.,5*,2
COc1cc(NC(=NS(=O)(=O)c2ccccc2)c2ccccc2)ncn1,.,.,.,.,0
O=C(Nc1ccc2c(c1)OCO2)c1ccc2sc([C@H]3C[C@H](O)[C@@H](CO)O3)nc2c1,.,.,.,.,3
CCc1cc(=O)oc2cc(C)cc(OC(C)C(=O)NCCCn3ccnc3)c12 (configuration not stated),27,1,-1,.,1
Cc1csc(NC(=O)c2cccnc2Cl)n1,.,0,0,.,-1
CC12CC3CC(C)(C1)CC(C(=O)NC(=S)N1CCOCC1)(C3)C2,-131,0,11,5*,0
O=C(CCS(=O)(=O)c1ccccc1)NCc1ccccc1,47,0,-11,.,1
CCC(Sc1nc2ccccc2o1)C(=O)O (configuration not stated),-20,0,-15,-1.5,-1
CCc1ccc(NC(=S)N2CCCCCCC2)cc1,68*,0,-22,-0.24,-15
O=C(/C=C/c1cccc(Cl)c1)c1nc2ccccc2[nH]1,-8,0,99*,0.003,-6
COc1cccc(NC(=O)COc2ccc3c(c2)CCC3)c1,13,0,100*,-0.5,0
CN(Cc1ccco1)C(=O)Cn1cc(S(=O)(=O)N2CCCC2)c(S(=O)(=O)N2CCCC2)c1,34,0,4,.,-5
CCn1c(=S)[nH]c2c(c1=O)C(C)(C)Cc1ccccc1-2,40,.,-11,151*,-21
COc1cccc(-c2nnc(NC(=O)c3ccc(S(=O)(=O)N4CC(C)OC(C)C4)cc3)o2)c1 (configuration not stated),12,0,6,1.3,56*
